The text below walks through data of paper PMC11062922 (Nature Chemical Biology, 2023).

Where two headings read alike, the source gives them in different places.

What all share (design): species or system human, MV4-11 + K-562 + COLO205 + SK-N-BE2 + OVCAR-8
For one assay, the system named is CDKL5. Particulars: read-out: apparent Kd, compound concentrations: 100 nM and 1000 nM (sheet 'Samples'), n = 1.
Another assay relates to MAPK11. Particulars: read-out: apparent Kd, compound concentrations: 100 nM and 1000 nM (sheet 'Samples'), n = 1.
The subject of another assay is MAPK14. Particulars: read-out: apparent Kd, n = 1.
A further assay deals with MAPKAPK2. Conditions: read-out: apparent Kd; compound concentrations: 100 nM and 1000 nM (sheet 'Samples'), CATDS: 0.2534240729319; n = 1.
The subject of a further assay is CDK6. Conditions: read-out: apparent Kd, n = 1.
The subject of another assay is HSP90B1. Particulars: read-out: apparent Kd; compound concentrations:100 nM and 1000 nM (sheet 'Samples'); n = 1.
In the next assay the test system is MAP2K1. Conditions: read-out: apparent Kd; compound concentrations:100 nM and 1000 nM (sheet 'Samples'); n = 1.
Another assay concerns MAP2K2. Particulars: read-out: apparent Kd; compound concentrations:100 nM and 1000 nM (sheet 'Samples'); n = 1.
Another assay relates to NNT. Conditions: read-out: apparent Kd; compound concentrations:100 nM and 1000 nM (sheet 'Samples'); n = 1.
The next assay concerns NQO1. Particulars: read-out: apparent Kd, n = 1.
The subject of a further assay is ERBB3. Conditions: read-out: apparent Kd; compound concentrations: 100 nM and 1000 nM (sheet 'Samples'), CATDS: 0.345701208148325; n = 1.
Another assay concerns MYLK3. Conditions: read-out: apparent Kd; compound concentrations: 100 nM and 1000 nM (sheet 'Samples'), CATDS: 0.366305815038865; n = 1.
The next assay concerns FYN. Particulars: read-out: apparent Kd; compound concentrations:100 nM and 1000 nM (sheet 'Samples'); n = 1.
In another assay the test system is PI4KA. Particulars: read-out: apparent Kd; compound concentrations:100 nM and 1000 nM (sheet 'Samples'); n = 1.
In the next assay the test system is PIK3C2A. Particulars: read-out: apparent Kd; compound concentrations:100 nM and 1000 nM (sheet 'Samples'); n = 1.
A further assay has as its system PIK3C3. Conditions: read-out: apparent Kd; compound concentrations:100 nM and 1000 nM (sheet 'Samples'); n = 1.
For another assay, the system named is PIK3CB. Conditions: read-out: apparent Kd; compound concentrations: 100 nM and 1000 nM (sheet 'Samples'), CATDS: 0.44243244506727197; n = 1.
Another assay concerns PIK3CD. Conditions: read-out: apparent Kd, compound concentrations: 100 nM and 1000 nM (sheet 'Samples'), n = 1.
The subject of a further assay is PIM2. Conditions: read-out: apparent Kd; compound concentrations:100 nM and 1000 nM (sheet 'Samples'); n = 1.
The next assay deals with PRKDC. Particulars: read-out: apparent Kd; compound concentrations:100 nM and 1000 nM (sheet 'Samples'); n = 1.
Another assay concerns RIOK2. Particulars: read-out: apparent Kd, n = 1.
In the next assay the test system is VDAC3. Particulars: read-out: apparent Kd; compound concentrations:100 nM and 1000 nM (sheet 'Samples'); n = 1.
In a further assay the test system is ERCC2. Particulars: read-out: apparent Kd; compound concentrations: 100 nM and 1000 nM (sheet 'Samples'), CATDS: 8.00195217918135E-2; n = 1.
A further assay deals with ILK. Conditions: read-out: apparent Kd; compound concentrations: 100 nM and 1000 nM (sheet 'Samples'), CATDS: 9.2277554070836695E-2; n = 1.
Another assay concerns IRAK1. Conditions: read-out: apparent Kd; compound concentrations: 100 nM and 1000 nM (sheet 'Samples'), CATDS: 0.100374426884943; n = 1.
The next assay deals with PRKCQ. Conditions: read-out: apparent Kd; compound concentrations: 100 nM and 1000 nM (sheet 'Samples'), CATDS: 8.2854130075837501E-2; n = 1.
[1] abbreviates: compound concentrations:100 nM and 1000 nM (sheet 'Samples').

On to `Cl.Nc1c(C(=O)c2cccc(-c3ccncc3)c2)cnn1-c1ccc(F)cc1F` [RO1166300-001], for which the potency estimated from few doses was 1830 nM in the assay on CDKL5 (CATDS: 0.17547829897004599); 82.3 nM in the assay on MAPK11 (CATDS: 0.67677633408210103); 1060 nM in the assay with MAPK14 (compound concentrations: 100 nM and 1000 nM (sheet 'Samples'), CATDS: 0.205012911986655); 584 nM with MAPKAPK2.
Regarding `CC(C(=O)NC1CCN(c2ccnc(Nc3ccc(F)cc3)n2)C1)c1ccc(Cl)cc1` (stereo not drawn) [GSK1379713A], the potency estimated from few doses in the assay with CDK6 (setting [1]) is 2080 nM; in the assay with HSP90B1, 88 nM; in the assay on MAP2K1 it was 2230 nM; in the assay with MAP2K2, 1460 nM; in the assay with NNT, 1400 nM; with NQO1 (setting [1]), 1650 nM.
Consider `COc1cccc(-n2ncc3c(N/N=C/c4ccc(F)cc4)ncnc32)c1` [GW817396X], for which the potency estimated from few doses was 2110 nM in the assay with CDKL5 (CATDS: 0.29608844643475601), 1520 nM with ERBB3 and 1360 nM with MYLK3.
For the molecule `O=c1cc(N2CCOCC2)nc2n(Cc3cccc(F)c3)ccn12` [GSK2297430A], the potency estimated from few doses in the assay on CDK6 (setting [1]) is 2000 nM; in the assay with FYN, 1140 nM; in the assay on MAP2K2, 1780 nM; with MAPK14 (setting [1]), 1450 nM; in the assay on PI4KA, 1610 nM; in the assay on PIK3C2A, 2440 nM. Also, the potency estimated from few doses in the assay on PIK3C3 is 235 nM; in the assay with PIK3CB, 31.5 nM; in the assay on PIK3CD (CATDS: 0.27438684743153402), 68.1 nM; with PIM2 it was 1670 nM; in the assay on PRKDC, 1130 nM; in the assay on RIOK2 (setting [1]) it was 1490 nM. Moreover, in the assay on VDAC3, the potency estimated from few doses was 1830 nM.
Take `Cl.Nc1c(C(=O)c2cccc(-c3cccnc3)c2)cnn1-c1ccc(F)cc1` [RO1162529-002]: the potency estimated from few doses is 1190 nM with CDK6 (compound concentrations: 100 nM and 1000 nM (sheet 'Samples'), CATDS: 9.94086879029107E-2); 2030 nM in the assay with ERCC2; 1410 nM in the assay on ILK; 1160 nM in the assay with IRAK1; 877 nM with MAPK11 (CATDS: 0.114875582953057); 1470 nM in the assay with MAPK14 (compound concentrations: 100 nM and 1000 nM (sheet 'Samples'), CATDS: 9.0546615649564399E-2). For the same molecule, the potency estimated from few doses with NQO1 (compound concentrations: 100 nM and 1000 nM (sheet 'Samples'), CATDS: 0.102757075513336) was 1100 nM; with PIK3CD (CATDS: 0.395344018245397) it was 126 nM; in the assay with PRKCQ, 1850 nM; in the assay on RIOK2 (compound concentrations: 100 nM and 1000 nM (sheet 'Samples'), CATDS: 7.9590231457497898E-2) it was 2060 nM.
